Data on 45 compounds can be found in article PMC4336329 (PLoS ONE, 2015).

Structures are written as SMILES. Screen size: about 310,000 compounds; about 14,000 (4.5%) showed an effect of 50% or more. Effects have a minus sign here. For the sample, strong results were picked, then their nearest neighbours and some compounds at random.
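Also: peak tail current of the secondary pulse compared with the same well before compound.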

Chain of human ether-à-go-go-related gene (hERG) potassium channel (Q12809 whole entry, looked up): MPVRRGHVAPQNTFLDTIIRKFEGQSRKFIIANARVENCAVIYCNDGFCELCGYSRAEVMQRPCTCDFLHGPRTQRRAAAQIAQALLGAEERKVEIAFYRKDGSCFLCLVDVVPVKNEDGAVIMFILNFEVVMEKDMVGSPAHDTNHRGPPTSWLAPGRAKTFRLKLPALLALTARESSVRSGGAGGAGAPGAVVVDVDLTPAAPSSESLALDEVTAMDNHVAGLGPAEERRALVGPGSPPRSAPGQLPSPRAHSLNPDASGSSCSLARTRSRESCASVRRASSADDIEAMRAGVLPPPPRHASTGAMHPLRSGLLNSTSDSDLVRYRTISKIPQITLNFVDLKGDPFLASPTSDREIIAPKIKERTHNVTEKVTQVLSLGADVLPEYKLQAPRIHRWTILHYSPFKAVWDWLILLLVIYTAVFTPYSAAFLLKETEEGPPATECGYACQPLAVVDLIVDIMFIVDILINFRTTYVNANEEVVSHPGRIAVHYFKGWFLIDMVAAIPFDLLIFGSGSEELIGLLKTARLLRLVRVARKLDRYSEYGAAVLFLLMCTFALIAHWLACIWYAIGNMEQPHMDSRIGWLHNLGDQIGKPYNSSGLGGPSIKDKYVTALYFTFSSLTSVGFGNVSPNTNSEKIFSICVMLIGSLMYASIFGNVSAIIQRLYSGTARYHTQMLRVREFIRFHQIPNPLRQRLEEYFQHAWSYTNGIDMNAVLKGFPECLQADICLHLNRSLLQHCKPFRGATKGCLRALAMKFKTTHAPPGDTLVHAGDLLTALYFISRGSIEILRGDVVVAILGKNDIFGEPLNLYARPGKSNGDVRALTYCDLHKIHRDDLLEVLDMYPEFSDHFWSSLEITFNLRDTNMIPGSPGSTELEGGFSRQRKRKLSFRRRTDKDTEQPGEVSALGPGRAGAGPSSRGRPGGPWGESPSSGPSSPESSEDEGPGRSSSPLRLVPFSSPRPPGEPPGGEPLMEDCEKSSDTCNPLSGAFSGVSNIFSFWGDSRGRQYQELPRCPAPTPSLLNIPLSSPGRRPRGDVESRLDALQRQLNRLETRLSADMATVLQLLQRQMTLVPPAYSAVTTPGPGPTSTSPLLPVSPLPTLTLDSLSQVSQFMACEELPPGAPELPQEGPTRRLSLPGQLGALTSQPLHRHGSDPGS

This assay addresses human ether-à-go-go-related gene (hERG) potassium channel (human, UniProt Q12809). Briefly: primary screen, population patch clamp on CHO cells stably expressing hERG; higher = less effect of the substance.
As for `O=[N+]([O-])c1ccc2c(c1)C(c1ccccc1)=NCCN2`, the “hERG current change (%, negative = inhibition) at 10uM” value is -69.1%.

`O=C(CN1C(=O)S/C(=C\C=C\c2ccccc2)C1=O)N1CCCCC1`: the “hERG current change (%, negative = inhibition) at 10uM” value is recorded as 10.8%.

Regarding `COc1ccc2cc(CN(CCCN3CCOCC3)Cc3nnnn3C3CCCCC3)c(=O)[nH]c2c1`, the “hERG current change (%, negative = inhibition) at 10uM” value is listed as -26.5%.

For `COc1ccccc1NC(=O)CSc1nnc(-c2ccco2)n1Cc1ccco1`, the “hERG current change (%, negative = inhibition) at 10uM” value is -65.4%.

`COC(=O)c1cc(Nc2cc(C)c3ccc(O)cc3n2)cc(C(=O)OC)c1`: the “hERG current change (%, negative = inhibition) at 10uM” value was 6.58%.

As for `O=C(NCc1ccco1)C1CCN(Cc2ccc(F)cc2)CC1.O=C(O)C(=O)O`, the “hERG current change (%, negative = inhibition) at 10uM” value is given as -15.4%.

Consider `O=C(CCc1nnc(CCCCc2ccccc2)o1)NCCCc1cccnc1`, for which the “hERG current change (%, negative = inhibition) at 10uM” value came to -14.8%.

Regarding `Cc1cc(SCC(=O)OCC(=O)N(C)c2ccccc2)nc2ccccc12`, the “hERG current change (%, negative = inhibition) at 10uM” value is -22.8%.

Turning to `CCCNC(=O)N1c2ccccc2Sc2ccccc21`, the “hERG current change (%, negative = inhibition) at 10uM” value is 10.5%.

As for `Cc1ccc(S(=O)(=O)N(C)C)cc1NC(=O)C1CCC1`, the “hERG current change (%, negative = inhibition) at 10uM” value was 12.2%.

As for `COC(=O)c1ccc(NC(=O)c2ccc3nsnc3c2)cc1`, the “hERG current change (%, negative = inhibition) at 10uM” value is on record as 4.15%.

Regarding `CC1(C(=O)CSc2nc3ccccc3[nH]2)CCC(=O)O1` (stereo not drawn), the “hERG current change (%, negative = inhibition) at 10uM” value is reported as -70.8%.

For the compound `COc1cc(CC(=O)OCC(=O)Nc2ccc3c(c2)OCCO3)cc(OC)c1OC`, the “hERG current change (%, negative = inhibition) at 10uM” value is listed as 26%.

For `C1CN(CCN2CCOCC2)CCN1`, the “hERG current change (%, negative = inhibition) at 10uM” value is on record as 21%.

On to `CCOC(=O)c1sc2ncnc(N3CCN(C(=O)OCC)CC3)c2c1C`, for which the “hERG current change (%, negative = inhibition) at 10uM” value is reported as -53.4%.

For `O=C(CSCc1ccc([N+](=O)[O-])cc1)NC1CC2CCC1C2` (stereo not drawn), the “hERG current change (%, negative = inhibition) at 10uM” value is -15.3%.

For the compound `CCN1CCN(C(c2ccccn2)c2c(NC(=O)c3ccccc3)sc(C)c2C)CC1` (stereo not drawn), the “hERG current change (%, negative = inhibition) at 10uM” value is given as -59.8%.

On to `O=C(Cn1ncc2c(=O)oc3ccccc3c21)NCCc1ccsc1`, for which the “hERG current change (%, negative = inhibition) at 10uM” value was -54.2%.

For `CCOc1ccccc1NC(=O)c1ccc(OCC)c([N+](=O)[O-])c1`, the “hERG current change (%, negative = inhibition) at 10uM” value is reported as -10.3%.

Turning to `COc1cccc(C(=O)N/N=C(/c2ccccc2)c2ccccn2)c1`, the “hERG current change (%, negative = inhibition) at 10uM” value was found to be 6.88%.

In the case of `COc1cc(NC(=O)c2cccnc2)c(Cl)cc1NC(=O)c1ccc(Cl)cc1`, the “hERG current change (%, negative = inhibition) at 10uM” value is listed as -0.00342%.

With `COc1ccc(-n2cnc3cc(C(=O)N4CCC5(CC4)OCCO5)ccc32)cc1`, the “hERG current change (%, negative = inhibition) at 10uM” value is recorded as -42.8%.

As to `CCc1ccc(CN2CCCC(CNC(=O)c3cc(OC)cc(OC)c3)C2)cc1` (stereo not drawn), the “hERG current change (%, negative = inhibition) at 10uM” value was -69.9%.

As for `COc1ccc(CNC(=O)CCS(=O)(=O)c2ccc(Br)cc2)cc1`, the “hERG current change (%, negative = inhibition) at 10uM” value came to 7.33%.

On to `Cc1cccc(C2NC(c3cccc(C)c3)C(C)C(=O)C2C)c1` (stereo not drawn), for which the “hERG current change (%, negative = inhibition) at 10uM” value came to 8.92%.

In the case of `CN1CCN(CC(=O)Nc2ccccc2Sc2ccccc2)CC1.O=C(O)C(=O)O`, the “hERG current change (%, negative = inhibition) at 10uM” value is listed as -65.3%.

With `Cc1ccc(C)c(N2CCN(C(=O)CCCCn3c(=O)[nH]c4ccccc4c3=O)CC2)c1`, the “hERG current change (%, negative = inhibition) at 10uM” value is listed as -25.2%.

On to `c1ccc(CNc2ncnc3c2oc2ccccc23)nc1`, for which the “hERG current change (%, negative = inhibition) at 10uM” value is recorded as -1.56%.

As for `CCOC(=O)C(CC(=O)O)NCc1ccco1` (stereo not drawn), the “hERG current change (%, negative = inhibition) at 10uM” value is recorded as 17.4%.

In the case of `O=C(NCCc1nccs1)C1CCC(=O)N(CCc2ccc(Cl)cc2)C1` (stereo not drawn), the “hERG current change (%, negative = inhibition) at 10uM” value amounted to -31.6%.

Take `Cc1ccc(Nc2nc(NCCO)c3ccccc3n2)cc1C.Cl`: the “hERG current change (%, negative = inhibition) at 10uM” value was -52.4%.

Regarding `O=c1[nH]c(=O)n(C2CCCCC2)c(O)c1/C=N/N1CCCCC1c1cccnc1` (stereo not drawn), the “hERG current change (%, negative = inhibition) at 10uM” value is given as -13.6%.

Take `O=C(CCN1C(=O)C2C3CCC(C3)C2C1=O)OCC(=O)c1ccc(Br)cc1` (stereo not drawn): the “hERG current change (%, negative = inhibition) at 10uM” value was -30.2%.

For `Cn1nccc1NC(=O)Nc1cccc(Cl)c1Cl`, the “hERG current change (%, negative = inhibition) at 10uM” value is given as 16.5%.

Consider `CCOC(=O)N1CCN(C(=O)C2CCN(Cc3ccc(O)c(OCC)c3)CC2)CC1.O=C(O)C(=O)O`, for which the “hERG current change (%, negative = inhibition) at 10uM” value is listed as 20.2%.

Take `CC(=O)c1ccc(Nc2cc(C)nc3ccccc23)cc1`: the “hERG current change (%, negative = inhibition) at 10uM” value was -31.3%.

With `CCNC(=O)Nn1c(-c2ccccc2)nc2ccccc2c1=O`, the “hERG current change (%, negative = inhibition) at 10uM” value was 22.9%.

For `CC(Sc1nc(O)c(-c2ccccc2)c(=O)[nH]1)C(=O)Nc1ccc(Cl)cc1` (stereo not drawn), the “hERG current change (%, negative = inhibition) at 10uM” value is recorded as 26.9%.

Regarding `CN(Cc1cnn(C)c1)C(=O)C1CCC(=O)N(Cc2cccc(F)c2)C1` (stereo not drawn), the “hERG current change (%, negative = inhibition) at 10uM” value is given as -49.8%.

On to `Cc1cc(OC(C)C)nc(NCc2ccccc2)n1`, for which the “hERG current change (%, negative = inhibition) at 10uM” value was determined as -3.54%.

Consider `COCCN(CCOC)c1ncc(Cl)c(C(=O)c2c(C)cc3ccccn23)n1`, for which the “hERG current change (%, negative = inhibition) at 10uM” value was -4.6%.

Turning to `COc1ccc(N2CCN(C(=O)CN(c3cccc(OC)c3)S(=O)(=O)c3ccccc3)CC2)cc1`, the “hERG current change (%, negative = inhibition) at 10uM” value is listed as -19.4%.

Consider `O=C(NC(=S)NNC(=O)[C@H]1C[C@@H]1c1ccccc1)c1ccc(F)cc1`, for which the “hERG current change (%, negative = inhibition) at 10uM” value came to 3.86%.

In the case of `O=C(CSc1nc2ccccc2c(=O)n1Cc1ccco1)NCc1ccco1`, the “hERG current change (%, negative = inhibition) at 10uM” value is listed as -65.4%.

In the case of `CC(C)N1C(=O)CCC1C(=O)NC1CCCC1` (stereo not drawn), the “hERG current change (%, negative = inhibition) at 10uM” value turned out to be -3.05%.
